High-throughput results: PubChem, several laboratories
Shown are actives, neighbours in structure and some others; about 3.7% of the full set was active somewhere.
BoNT-F LC inh – BoNT F light chain protease inhibition; Multiplex microsphere protease cleavage assay, flow cytometry; inhibition, % at 10 µM; 0.22% of 360,000 active; AID 588497; in the data active = inhibition above about 35%, passing the limit was not always enough; inconclusive = no clear call, values can overlap the other calls; note: plate controls were buffer without enzyme for full effect and enzyme alone for no effect
BJeLR lethal – BJeLR cell viability loss; BJeLR (HRASV12) viability, CellTiter-Glo ATP luminescence, 48 h; inhibition, % (test concentration not listed); 0.17% of 300,000 active; AID 1554; in the data active = inhibition above about 50%; inconclusive = no clear call, values can overlap the other calls
BoNT A protease – BoNT A light chain protease inhibition; multiplex microsphere protease substrate cleavage, flow cytometry; 0.17% of 360,000 active; AID 588499; inhibition, % at 10 µM; note: plate controls were buffer without enzyme for full effect and enzyme alone for no effect
Anthrax LF inh2 – blocks Bacillus anthracis lethal factor protease | AID 588501 | inhibition, % at 10 µM | multiplex microsphere protease cleavage assay, LF | 0.12% of 360,000 active; note: plate controls were buffer without enzyme for full effect and enzyme alone for no effect
Target sequence (P15917 whole entry, looked up): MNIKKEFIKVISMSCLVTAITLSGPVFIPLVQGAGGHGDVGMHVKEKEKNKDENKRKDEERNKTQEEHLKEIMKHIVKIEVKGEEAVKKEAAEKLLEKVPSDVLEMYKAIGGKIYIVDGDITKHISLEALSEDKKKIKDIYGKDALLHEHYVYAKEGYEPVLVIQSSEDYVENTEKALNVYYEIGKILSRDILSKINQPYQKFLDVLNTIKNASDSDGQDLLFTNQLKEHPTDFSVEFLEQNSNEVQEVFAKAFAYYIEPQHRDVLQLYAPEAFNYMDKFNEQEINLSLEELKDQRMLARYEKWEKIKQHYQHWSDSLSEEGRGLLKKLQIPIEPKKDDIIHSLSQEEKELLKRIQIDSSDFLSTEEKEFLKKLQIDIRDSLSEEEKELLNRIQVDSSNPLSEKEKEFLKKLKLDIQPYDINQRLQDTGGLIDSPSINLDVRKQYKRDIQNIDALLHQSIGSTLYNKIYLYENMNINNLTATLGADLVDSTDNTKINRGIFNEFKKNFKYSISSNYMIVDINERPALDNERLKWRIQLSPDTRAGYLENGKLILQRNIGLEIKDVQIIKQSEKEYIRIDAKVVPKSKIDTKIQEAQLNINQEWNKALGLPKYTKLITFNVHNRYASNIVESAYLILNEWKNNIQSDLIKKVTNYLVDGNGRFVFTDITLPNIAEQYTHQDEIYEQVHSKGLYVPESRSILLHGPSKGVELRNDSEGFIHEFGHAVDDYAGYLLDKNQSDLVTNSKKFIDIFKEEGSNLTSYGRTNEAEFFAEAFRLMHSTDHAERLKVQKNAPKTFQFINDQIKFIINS
Bead autofluor – compound fluorescence in toxin protease inhibitor counterscreen. AID 624483. 3.1% of 360,000 active. compound autofluorescence counterscreen, microsphere flow cytometry; hits give high values. fluorescence intensity (test concentration not listed); in the data active = fluorescence intensity above about 16000; inconclusive = no clear call, values can overlap the other calls
Vc quorum ag – induces V. cholerae light production without autoinducers; 0.16% of 350,000 active; activation, % at 18.7 µM; V. cholerae BH1578 lux reporter, luminescence, 6 h; AID 588436; in the data active = activation mostly above about 9.7%, no sharp cut-off; inconclusive = no clear call, values can overlap the other calls; inactive = mostly below about 3.7%
The depositor's hits bear a star; i = inactive; u = inconclusive; x = not tested or not shown. Cut-off read from the data, not from the text of the source, unless noted: active = inhibition above about 30%; inconclusive = no clear call, values can overlap the other calls; inactive = below that.

SMILES	BoNT-F LC inh	BJeLR lethal	BoNT A protease	Anthrax LF inh2	Bead autofluor	Vc quorum ag
CN1OC[C@@H]2CN(C(=O)CCc3ccccc3)[C@H](c3ccc(N4CCCCC4)cc3)C[C@@H]21	1	x	-1	0	6156	x
CC(C)C(=O)Nc1cccc(C(=O)NCCc2ccc(S(N)(=O)=O)cc2)c1	13	1	u	-1	20300*	i
CCn1c(SCC(=O)Nc2ccccc2OC)nnc1-c1cnccn1	-2	9	-1	-4	16989*	0
Cc1ccc(-c2noc(C3CCCN(C(=O)c4c(F)cccc4F)C3)n2)cc1 (stereo not drawn)	4	-1	2	-7	21313*	i
CCCCNC(=O)C1c2ccccc2OCC(=O)N1C1CC1 (stereo not drawn)	3	x	1	9	5002	x
Cc1cc(Cl)c(OCCN2C(=O)NC(C)(C)C2=O)c(Br)c1	-1	-5	0	-2	20599*	i
Cc1ccc(C(=O)Nc2cc(=O)n(C)c(=O)n2C)o1	0	-10	u	-2	22513*	i
CC(C)CCN1C(=O)CCC1(C)C(=O)NC1CCCCCC1 (stereo not drawn)	-1	-2	0	1	9546	-4
O=C(Nc1ccc(F)cc1)c1ccc(-n2ccnc2)nc1	0	9	1	-4	22409*	-12
CC(C)(C)NC(=O)CN(C(=O)CCN1CCCc2ccccc21)C(C)(C)C	-6	6	13	6	20626*	0
O=C(C[C@H]1C[C@@H]2c3cc(NC(=O)Nc4ccccc4F)ccc3O[C@@H]2[C@H](CO)O1)NCc1ccccn1	2	x	0	12	3775	0
CCCCn1nnnc1C(c1ccccc1)N1CCN(C(=O)c2ccco2)CC1 (stereo not drawn)	1	x	-1	-6	4210	x
CC1(C(=O)NS(=O)(=O)c2ccc(F)cc2F)CCN1C(=O)C/C=C/c1ccccc1 (stereo not drawn)	-2	x	0	-3	3430	0
O=C(Nc1cc(Cl)cc2c1-c1ccc(Cl)cc1C2O)C(Cl)Cl (stereo not drawn)	-1	x	1	-1	2793	i
CC(C)c1cccc(-c2csc(C(C)(O)c3ccncc3)n2)c1 (stereo not drawn)	8	x	0	-8	3936	i
C[C@H]1CN([C@@H](C)CO)C(=O)c2cc(-c3cccc(C#N)c3)cnc2O[C@H]1CN(C)C(=O)c1ccccn1	4	x	0	1	3368	0
Cc1ccccc1NS(=O)(=O)c1cc(C(=O)N2CCc3ccccc3C2)ccc1C	-5	6	u	-3	25113*	-2
C/C(=C\C(=O)Nc1nccs1)c1ccccc1	-6	-5	u	-4	17209*	3
COc1ccccc1Nc1nnc(SCC(=O)N2CCCC2)s1	1	-11	u	0	23377*	-1
COc1cccc(-n2c(SCC(=O)Nc3cc(C)on3)nc3ccccc3c2=O)c1	-15	-1	-1	-2	10867	12
CC1(C(=O)NCc2cccs2)Cc2c(-c3ccc(C(N)=O)cc3)ccnc2O1 (stereo not drawn)	-2	x	0	-3	2826	0
Cn1c(=O)cc(OCC(=O)NCCCN2CCN(c3ccccc3F)CC2)c2ccccc21	8	0	4	0	20602*	-6
CCN1CCN(c2ccc(S(=O)(=O)N3CCOCC3)cc2NC(=O)C(C)Oc2ccc(F)cc2)CC1 (stereo not drawn)	4	x	3	8	7978	-3
Cc1cc(C)c2nc(SCc3ccc([N+](=O)[O-])cc3)nc(C)c2c1	-2	2	u	1	20592*	-4
COCC(=O)N(Cc1cc2ccc(C)cc2[nH]c1=O)c1ccc(OC)cc1	1	6	u	-2	23081*	-1
Cc1ccc(C(=O)CCC2CCCC2=O)cc1 (stereo not drawn)	3	10	0	-2	2779	1
O=CN1CCC(=O)N(Cc2ccccc2)c2ccccc21	-6	-1	u	-2	24835*	-1
Cc1ncsc1C(=O)N1N=C2/C(=C/c3ccc(N4CCOCC4)cc3)CCCC2C1c1ccc(N2CCOCC2)cc1 (stereo not drawn)	-4	-1	-2	-4	24267*	0
Cc1ccc(-c2nnc(SCC(=O)CC(=O)Nc3ccccc3)n2-c2ccccc2)cc1	-9	2	-7	2	21966*	i
C[C@@H]1CN([C@@H](C)CO)C(=O)CCCn2cc(nn2)CO[C@H]1CN(C)C(=O)c1cc(-c2ccccc2)on1	-4	x	0	-5	3518	-2
